Data reported in ChEMBL document CHEMBL3988442, “University of Dundee, Small-Polar-MMV Screening Library” (2021).
Hit rate of the full screen: of about 48,000 compounds, about 13,000 (27%) showed an effect of 50% or more. The list shows a part of the results.

System: Wolbachia pipientis
Assay: Anti-Wolbachia Cell-Based Screen
Format: functional
Set-up: scale not given: in the data most compounds retested in dose-response had high values
Conditions: 5 µM

Structure (SMILES)	Percent Effect [%]
COc1ncccc1CNC(=O)NC1CCOc2ccccc21 (centres undefined)	3.95
COCCN(CC1CC1)c1nc(CCN)nc2ccccc12	101.5
COc1cncc(N2CCN(Cc3ccncc3Cl)CC2)n1	-15.95
Cc1ccoc1C(=O)NCC(Cc1ccc(F)cc1)C(N)=O (centres undefined)	7.737
CC(NC(=O)N1CCC(CC(N)=O)CC1)c1csc2ccccc12 (centres undefined)	-9.558
CS(=O)(=O)N1CCc2ccc(=O)n(CC3CCOCC3)c2CC1	-13.75
CN(C)CC(=O)N1Cc2nnn(C)c2C(COCC2CC2)C1 (centres undefined)	-6.376
COCCNC(=O)Cn1ccc2sc(C)cc2c1=O	165.3
Cc1ccn(CCC(=O)NC(C)Cc2ccco2)n1 (centres undefined)	108
N#Cc1cccnc1N1CCC(c2nc(C(F)(F)F)c[nH]2)CC1	-10.33
CNC(=O)c1ccc2c(OC)n(C)nc2c1	2.989
Cc1nccn1CCCC(=O)N1CCCN(c2cccnn2)CC1	66.22
O=C(CCCn1ccnc1)N[C@H]1CN(C2CCCC2)C[C@@H]1C1CC1	-1.542
Cc1cc(CN(C)CCC(O)c2ccccc2)no1 (centres undefined)	107.6
CC(C)N1CCCC(C(=O)NCCCc2cnn(C)c2)C1 (centres undefined)	-2.763
COCCN(Cc1ccoc1)C(=O)c1c(F)cccc1Cl	-1.026
O=C(NCc1nnc2n1CCC2)N(Cc1ccc(F)cc1)C1CC1	-6.428
COCc1ncc(CN2CCC(Oc3ccccc3OC)CC2)cn1	3.684
COc1ccc2c(c1)C(C(=O)N(C)CCCc1nccn1C)CC(=O)N2 (centres undefined)	9.372
CS(=O)(=O)N1C[C@H](C(=O)Nc2cnccn2)C[C@H]2OCC[C@H]21	-3.249
CC(C)c1cc(NC(=O)CN2CCC(C(N)=O)CC2)on1	115.1
CCCS(=O)(=O)CC(=O)N1CCN(CC2CC2)c2ccccc21	-17.3

Structure (SMILES)	Percent Effect [%]
CN(C)Cc1cc(C2CCN(C(=O)C3CCCNC3)CC2)nn1C.Cl (centres undefined)	84.37
Cc1cc(CNC(=O)NCC(O)c2cccc(C(F)(F)F)c2)no1 (centres undefined)	-1.276
CCOCc1ccccc1NC(=O)NCC(C)(O)c1cc(C)oc1C (centres undefined)	-7.22
CC(C)c1nccn1C(C)C(=O)NC1CCOCC1 (centres undefined)	-4.368
Cc1noc(C2CCN(C(=O)c3ccc(NC4CC4)nc3)CC2)n1	-4.487
Cc1n[nH]c(C)c1Sc1ccccc1NC(=O)N1CCOCC1	-5.626
CC(NS(C)(=O)=O)C(=O)Nc1ccc2oc(C3CC3)nc2c1 (centres undefined)	-12.46
OCc1csc(N2C[C@@H](CN3CCCCCC3)[C@@H](CO)C2)n1	103.7
O=c1[nH]c2nc(NCC3CCCO3)ncc2c(=O)n1-c1cccc(F)c1 (centres undefined)	-6.626
CSc1ccc(C(=O)N2C[C@H]3CC[C@@H]2CN(Cc2cccnc2)C3)cc1	37.83
CN1C[C@H](O)[C@]2(CCN(Cc3ccc(OC(F)(F)F)cc3)C2)S1(=O)=O	118.4
CCOc1ccccc1-c1noc(CN2CCCC(O)C2)n1 (centres undefined)	-2.765
CC(=O)c1cc(CN2C[C@H]3CC[C@@H]2CN(S(=O)(=O)N(C)C)C3)cs1	-15.69
COc1ccccc1NC(=O)NCc1cn[nH]c1	15.69
O=C(NCC1CC1)[C@@H]1CC[C@@H]2[C@@H](CCN2Cc2ccco2)O1.O=C(O)C(F)(F)F	95.42
Cc1nccn1CCN(C)c1nc(-c2cccnc2)nc2c1CCNC2	2.372
CC(C)C(NC(=O)NCc1cccnc1N(C)C)c1cccs1 (centres undefined)	97.46
Cc1nnc(N2C[C@@H]3CCCO[C@@H]3[C@H](N(C)C)C2)s1	-8.785
CC(C)(C)c1ncc2c(n1)CN(C(=O)c1ccc3[nH]cnc3c1)C2	-16.99
O=C(c1cc(Cl)ccc1F)N1CCCC1Cn1cccn1 (centres undefined)	101.1
O=C(c1cnn2cc(CCO)cnc12)N1CCOC(C(F)(F)F)C1 (centres undefined)	-0.009577
O=C(CN(Cc1ccco1)C1CC1)N1CCCCCC1	130.6

Structure (SMILES)	Percent Effect [%]
COC1CCN(CCNC(=O)C2CCCCC2)CC1	-3.467
CCCc1cc(C(=O)NCCCC(=O)N2Cc3ccccc3C2)[nH]n1	-1.2
CCC(C)(CNC(=O)Nc1nccs1)N1CCOCC1 (centres undefined)	14.58
CCc1ncc(C(=O)N(C)Cc2cc(-c3ccncc3)no2)cn1	-12.94
CCCN1CCc2c(C(=O)N(C)Cc3ccccn3)nn(C)c2C1.O=C(O)C(F)(F)F.O=C(O)C(F)(F)F.O=C(O)C(F)(F)F	5.255
CC(C)c1nc(-c2ccc(=O)[nH]n2)n(-c2ccc3c(c2)OCO3)n1	-26.15
COCCNC(=O)C1CN(C(N)=O)Cc2ccnn2C1 (centres undefined)	100.3
Cc1ccc(CN2CCOC3(CCN(C(=O)C4CCOC4)CC3)C2)cc1.O=C(O)C(F)(F)F (centres undefined)	2.988
Cc1nn(C)c(C)c1OCC(=O)NCC(O)Cc1ccccc1 (centres undefined)	-7.018
CCc1ccc(C(=O)Nc2ccc(CC3CC(=O)NC3=O)cc2)s1 (centres undefined)	-2.558
CN(Cc1ccncc1)C1CC2(CCN(c3ncccn3)CC2)C1.O=C(O)C(F)(F)F.O=C(O)C(F)(F)F.O=C(O)C(F)(F)F	-4.65
CC(C)COC[C@@H]1CC[C@H]2[C@H](CCN2C(=O)c2ccncc2F)O1.O=C(O)C(F)(F)F	105.1
CC(=O)NC1CCCN(c2ccc(C#N)cc2C(F)(F)F)C1 (centres undefined)	47.21
O=C(c1ccco1)N1CCCC(c2cc(C(F)(F)F)n3ncnc3n2)C1 (centres undefined)	95.67
COc1ccccc1CNc1cnn(CC(F)F)c1	103.3
CCc1ncncc1C(=O)NCCNc1ncnc2sccc12	-23.73
Cc1cc(C[C@@H]2COC[C@@H]2NC(=O)CNC(=O)N(C)C)on1	-9.814
NC(=O)CN1C(=O)CO[C@H]2CN(Cc3ccccc3)C[C@H]21	-7.855
CCN1CCN(C(=O)c2cc(C(=O)OC)nn2-c2ccccc2)CC1	-11.35
CSc1ncc(C(=O)N2C[C@H]3CC[C@@H]2CN(Cc2ccccc2)C3)cn1	-11.56
CCc1nn(C)c(Cl)c1CN1CCC(Cc2nncn2C)CC1	1.908
COc1ccc(F)cc1C(C)NC(=O)Nc1nncs1 (centres undefined)	5.791

Structure (SMILES)	Percent Effect [%]
COCCN(C)C[C@@H]1CN(C(=O)c2ccc(C)c(Cl)c2)C[C@@H]1CO	113.4
CCOC(=O)C(C)NC(=O)N1CCN(c2nc3ccccc3n2C)CC1 (centres undefined)	155.3
COc1cc2[nH]c(=O)c(CN3CCCC(CO)C3)cc2c(OC)c1OC (centres undefined)	1.788
Cc1cc(C(=O)N2CC[C@H]3[C@H](C[C@@H](CN4CCCC4)N3C)C2)c(C)o1.O=C(O)C(F)(F)F.O=C(O)C(F)(F)F	132.6
COc1cccc(CN(C)Cc2[nH]c3ccccc3c2C)c1O	10.98
CCOc1ccccc1N1CCN(c2nnc(C)o2)CC1	100.3
COCCC1CCCCN1C(=O)c1coc(COc2ccccc2F)n1 (centres undefined)	108.5
Cn1c(=O)c2cc(C(=O)NCc3ccncc3)ccc2n(C)c1=O	119.1
Cc1ccc(-c2noc(C(C)NS(C)(=O)=O)n2)cc1 (centres undefined)	98.3
Cn1cnc(S(=O)(=O)NCC2CCN(C(=O)Oc3ccccc3)CC2)c1	-16.29
Cc1cc(CNC(=O)c2ccc(F)c(COCC3CC3)c2)no1	7.35
CC(C)(C)c1noc(OCC(=O)NCC(F)(F)F)n1	4.463
Cc1nc(C(=O)N2CCCC(c3cccc(-n4ccnc4)n3)C2)co1 (centres undefined)	-10.62
COc1ccc(CN2CCC3(CC(C(=O)NCC(C)C)=NO3)C2)cc1 (centres undefined)	91.98
CCn1nc(C)cc1C(=O)N1CCCN(CCCc2ccccc2)CC1	0.5946
COc1ccc(-c2n[nH]cc2CN(C)CCc2scnc2C)c(F)c1	-15.83
CC1CN(Cc2ccccn2)CCN1c1ccc2nncn2n1 (centres undefined)	99.39
CCN1CCN(CC(=O)N2CCOC(Cc3ccc(OC)cc3)C2)CC1 (centres undefined)	-7.63
O=c1cc(N2CCOCC2)cnn1CCc1ccc(F)cc1	-9.338
CC(C)N1C(=O)C[C@H]2[C@@H]1CCN2C(=O)c1ccco1	-5.125
CN(C(=O)c1cc(Cl)c[nH]1)C1CCN(c2ccccn2)CC1	-4.084
C=Cc1ccc(C(=O)NC2CCCc3nc(N(C)C)ncc32)cc1 (centres undefined)	4.134

Structure (SMILES)	Percent Effect [%]
Cl.Cl.O=C(NCc1cncc2c1CCN(Cc1ccc(F)cc1)C2)C1CC1	-3.295
Cc1cnn(CC2CCCCN2C(=O)c2ccccc2-n2cccn2)c1 (centres undefined)	109.2
O=C(O)C(c1ccc2[nH]ccc2c1)N1CCN(c2cnccn2)CC1 (centres undefined)	-11.7
CCC[C@H]1CN(CCOC)C[C@@H]1NC(=O)Cn1cc(C)cn1	-1.609
O=C(CCNS(=O)(=O)c1cccnc1)N1CCCCC1	-5.593
COC(=O)CCc1c(C)nc2cc(O)nn2c1C	10.93
CCOc1ncccc1C(=O)NCC(O)c1ccc(F)c(F)c1 (centres undefined)	-43.97
Cc1nc(CN2CCN(C(=O)CCC(=O)c3ccccc3)CC2)no1	17.55
O=c1cc(CNCc2ccc3c(c2)OCO3)nc2ccccn12	121
COc1cc(C)nc(N2CCN(C(=O)CCc3nccs3)CC2)n1	-2.127
COc1cccc(OC)c1CN1CCC2(CC(Nc3ccncn3)C2)C1 (centres undefined)	4.398
CC(=O)N1CCN(Cn2nc(-c3ccc(F)cc3)oc2=O)CC1	6.471
CN(Cc1ccc(F)cc1)CC1(O)CCN(C(=O)c2ccccc2)C1 (centres undefined)	-10.29
Cc1nc(CCC(=O)NC2CCC2)cc(C2CCCNC2)n1 (centres undefined)	108.9
Cn1cc(CN2CCO[C@@H]3CN(Cc4ccoc4)C[C@@H]3C2)cn1.O=C(O)C(F)(F)F.O=C(O)C(F)(F)F	9.777
CC(c1ccon1)N(C)C(=O)C1CCN(C(=O)C2CCC2)CC1 (centres undefined)	-1.254
NC(=O)CN(CC(=O)NCc1cc(F)cc(F)c1)C1CCCC1	2.456
CCc1cccc(OCC(=O)N2CCCC(n3cncn3)C2)c1 (centres undefined)	9.617
Cc1cccc(-c2nccnc2C2CCN(C)CC2)c1C	64.83
CCNC(=O)NCc1ccnc(N(C)C)n1	-21.64
Cc1cc(C)cc(C2(C(=O)NCC3CCN(CC(F)(F)F)C3)CC2)c1 (centres undefined)	144.8
